Screening data (PubChem BioAssay)
The list is not random: actives were taken first. Their share in the collection is about 3.4%.
ADAM10 inh: human ADAM10 inhibitors, primary screen, biochemical, QFRET, HTS. Disintegrin and metalloproteinase domain-containing protein 10 (Homo sapiens), O14672. recombinant ADAM10, EDANS/DABCYL FRET peptide cleavage, 3 h. inhibition, % at 7 µM. 0.62% of 370,000 active. AID 720582, 2013;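 active = inhibition above a per-campaign cutoff equal to the mean of compounds falling between control-based bounds plus 3 SD, cut at about 20% in these data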;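 note: 0% = DMSO wells while the 100% control is not disclosed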
ADAM17 inh: ADAM17 inhibitors, primary screen, biochemical, QFRET | Disintegrin and metalloproteinase domain-containing protein 17 (Homo sapiens), P78536 | recombinant ADAM17, EDANS/DABCYL FRET peptide cleavage | inhibition, % at 6.95 µM | 0.83% of 370,000 active;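 active = inhibition above the mean of compounds lying between control limits plus 3 SD, set per campaign, cut at about 8.5% in these data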;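 note: 0% = DMSO-only wells as the low control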
KLK7 zymogen act: proKLK7 zymogen activators, primary screen, biochemical, fluorescence intensity | Kallikrein-7 (Homo sapiens), P49862 | purified proKLK7, EDANS-DABCYL substrate fluorescence; 100% is mature enzyme control, 0% vehicle | activation, % at 7 µM | 0.9% of 370,000 active | AID 652039, 2013;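 active = activation above the mean of all tested compounds plus 3 SD, computed per campaign excluding outliers beyond control limits, cut at about 13% in these data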
HGIII-sPLA2 inh: human group III sPLA2 inhibitors, primary screen, biochemical, QFRET, BODIPY PC-A2 liposome substrate | inhibition, % at 12.2 µM | 0.56% of 370,000 active | QFRET BODIPY PC-A2 liposome hydrolysis, fluorescence;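 active = inhibition above mean plus 3 SD of compounds lying within the high and low control bounds, cut at about 19% in these data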;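 note: 0% = median of test compound wells and 100% = no enzyme DMSO wells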
Target sequence (Q9NZ20 whole entry, looked up): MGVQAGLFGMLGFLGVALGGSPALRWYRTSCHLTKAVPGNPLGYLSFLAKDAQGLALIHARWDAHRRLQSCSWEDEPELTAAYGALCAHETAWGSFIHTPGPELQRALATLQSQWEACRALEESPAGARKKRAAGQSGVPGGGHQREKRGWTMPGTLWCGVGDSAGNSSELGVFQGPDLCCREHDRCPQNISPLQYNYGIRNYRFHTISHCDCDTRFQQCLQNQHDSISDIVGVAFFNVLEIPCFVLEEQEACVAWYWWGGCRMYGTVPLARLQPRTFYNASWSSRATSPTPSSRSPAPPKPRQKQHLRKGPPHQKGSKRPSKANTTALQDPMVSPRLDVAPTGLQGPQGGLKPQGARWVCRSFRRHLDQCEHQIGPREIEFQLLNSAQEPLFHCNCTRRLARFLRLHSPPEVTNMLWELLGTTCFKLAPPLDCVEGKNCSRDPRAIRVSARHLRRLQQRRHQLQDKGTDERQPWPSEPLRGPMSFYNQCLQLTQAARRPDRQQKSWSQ
NRP1-CendR mod: modulators of CendR peptide binding to NRP-1, primary screen, biochemical, fluorescence polarization, uHTS; Neuropilin-1 (Homo sapiens), O14786; FAM-RPARPAR peptide binding to NRP-1; inhibition, % at 25 µM; 0.85% of 360,000 active; AID 602438, 2012;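 active = inhibition or corrected inhibition above about 18%, plus a signal ratio from 0.5 to 1.5, limit read from the data, passing the limit was not always enough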
hGIII sPLA2 conf: human group III sPLA2 inhibitors, confirmation, biochemical, QFRET, triplicate; shares compounds with HGIII-sPLA2 inh; inhibition, % at 12.2 µM; recombinant hGIII-sPLA2, BODIPY PC-A2 QFRET fluorescence; 34% of 2,000 active;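 active = mean inhibition across triplicates above the hit cutoff set in the earlier primary screen, cut at about 19% in these data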;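 note: 0% = enzyme with DMSO and 100% = DMSO wells lacking enzyme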
535nm interf: 535nm fluorescence optical interference, confirmation, artefact control for HGIII-sPLA2 inhibitor project, biochemical, QFRET; shares compounds with HGIII-sPLA2 inh; BODIPY FL product fluorescence interference; inhibition, % at 12.2 µM; 8.5% of 2,000 active; AID 743282, 2014;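 active = average inhibition above the solvent-only control mean plus 3 SD, cut at about 6% in these data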;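 note: 0% = DMSO with substrate plus product and 100% = DMSO with substrate alone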
535nm interf DR: 535nm fluorescence optical interference, dose response, artefact control for HGIII-sPLA2 inhibitor project, biochemical, QFRET | shares compounds with HGIII-sPLA2 inh | BODIPY FL product fluorescence interference, cell-free | IC50, µM | 240 tested, under 10 active | AID 743455, 2014;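 active = IC50 at or below 10 µM; inactive = IC50 above 10 µM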
* hit, by the source's call; i = inactive; / = no result given.

SMILES	ADAM10 inh	ADAM17 inh	KLK7 zymogen act	HGIII-sPLA2 inh	NRP1-CendR mod	hGIII sPLA2 conf	535nm interf	others
O=C(NN1C(=O)c2ccccc2NC1c1ccccn1)c1ccc([N+](=O)[O-])cc1 (centres undefined)	-6	-1	-1	25*	1	9	-5
Cc1cccc2sc(NNC(=O)c3ccc(S(=O)(=O)N4CC(C)CC(C)C4)cc3)nc12 (centres undefined)	5	8	-1	47*	-9	47*	3
CC(Oc1ccc(F)cc1)C(=O)Nc1cccc(S(=O)(=O)N(C)c2ccccc2)c1 (centres undefined)	3	4	0	-13	6	/	/
CC(=O)C1=C(C)Nc2ncnn2C1c1ccc(F)cc1 (centres undefined)	-15	-4	0	22*	6	11	-5
CCC1Cc2[nH]c(=S)[nH]c(=O)c2C(c2ccc(Cl)cc2)O1 (centres undefined)	-10	-2	1	21*	-3	0	-2
COc1ccc(Cl)cc1C(=O)NNC(=O)c1cccc(S(=O)(=O)N(C)C)c1	5	1	-1	22*	-2	-8	-6
Cc1ccc(OCCCN2C(=O)C(=O)c3cccc(C)c32)cc1	3	6	0	26*	5	26*	-3
FC(F)Sc1nc2ccccc2[nH]1	1	-3	0	25*	-15	15	-3
CCN1C(=O)C(CC(=O)Nc2cccc(C(C)=O)c2)S/C1=N\c1ccccn1 (centres undefined)	4	3	-1	-12	7	/	/
COc1cc(OC)cc(C(C)c2ccc(C)cc2)c1 (centres undefined)	0	-1	/	5	/	/	/
CC(CCN1CCC(C(O)(c2ccccc2)c2ccccc2)CC1)Oc1cc(F)cc(C#N)c1 (centres undefined)	7	6	0	-8	/	/	/
CCCC(=O)NC(c1ccc(N(C)C)cc1)c1ccc2cccnc2c1O (centres undefined)	6	0	0	23*	7	25*	-5
O=C(Nc1cccc(Br)c1)OC1CC2CC1[C@H]1CCCCN1[C@H]2Cc1ccccc1 (some centres undefined)	2	1	-1	-3	/	/	/
CCOc1ccc(CSC(=N)N)cc1Cl	3	0	0	26*	-6	8	-8
Cc1ccc(OCc2n[nH]c(=S)n2C2CCCCC2)cc1	11	5	0	14	-5	/	/
CN(Cc1ccc2c(c1)CCCN2C)C(=O)[C@@H](Cc1ccccc1)NC(=O)[C@H]1O[C@@H](n2ccc(=O)[nH]c2=O)[C@H](O)[C@@H]1O	-13	-2	1	-4	/	/	/
Cc1ccc(-c2nnc(Nc3ccc(CC(N)=O)cc3)c3ccccc23)cc1S(=O)(=O)NCC1CCCO1 (centres undefined)	-3	-3	4	19*	-2	-3	-26
Cc1ccc(-n2[nH]c(C)c(C=Nc3ccc(S(=O)(=O)N4CCOCC4)cc3)c2=O)c(C)c1	0	-1	0	22*	/	8	-12
Cc1cc(-c2n[nH]c(=S)n2CC(C)C)cs1	-1	-1	0	20*	-5	24*	0
N#CCCN1CCCc2cc(N=Nc3ccc(C(F)(F)F)cc3)ccc21	4	0	0	23*	3	24*	8.4*
Cc1onc(-c2ccccc2)c1C(=O)NNC(=S)NC(=O)c1ccc2c(c1)OCO2	6	2	0	27*	2	43*	-11	535nm interf DR=>122
COc1ccc(/C=N/NC(=O)c2ccc3c(c2)OCCO3)cc1[N+](=O)[O-]	1	1	-1	24*	-7	7	-3
C=CCNC1CCC12CCC(c1ccccc1)CC2 (centres undefined)	-5	-3	/	4	/	/	/
COC(=O)[C@]12C[C@H](CC(=O)NCC34CC5CC(CC(C5)C3)C4)C(=O)N(CCc3ccc(OC)c(OC)c3)C1=C[C@H](C1CCCC1)O[C@@H]2C	13	5	0	-16	/	/	/
COc1ccc(NC(C)C(=O)N/N=C/c2cc(Br)ccc2OC)cc1 (centres undefined)	8	0	0	15	-12	/	/
SMILES	ADAM10 inh	ADAM17 inh	KLK7 zymogen act	HGIII-sPLA2 inh	NRP1-CendR mod	hGIII sPLA2 conf	535nm interf	others
COc1cc([N+](=O)[O-])ccc1N	0	-3	0	28*	6	2	-4
C=CCn1c(=S)[nH]c2ccc(Br)cc2c1=O	-8	4	-1	20*	5	21*	2
O=C1CCCC[C@@H](O)[C@H](O)C[C@H](c2ccccc2)O1	-11	-3	0	1	10	/	/
CC(C)CNC(=O)OCc1cn(Cc2ccccc2)nn1	-1	-2	-1	2	/	/	/
CN(C)c1ccc(NC(=O)NC2CCCCN(Cc3cccc(Cl)c3)C2=O)cc1 (centres undefined)	-3	-4	0	16	/	/	/
Cn1nnc(NC(=S)NC(=O)c2cccs2)n1	6	2	0	3	11	/	/
COCCOC(=O)C1=C(C)NC(=S)NC1/C=C/c1ccccc1 (centres undefined)	-3	-3	0	22*	-6	14	-9
N#Cc1ccc(OCC(=O)Nc2ccc(N3CCCC3)cc2)cc1	-4	-6	-1	21*	-12	15	-3
COC(=O)[C@]12C[C@H](CC(=O)N3CCCCC3)C(=O)N(Cc3ccc4c(c3)OCO4)C1=C[C@H](COCc1ccccc1)O[C@@H]2C	0	-4	0	-6	/	/	/
Cc1ccccc1C(=O)NNC(=S)NC(=O)c1cccs1	-4	0	0	34*	-2	39*	-5	535nm interf DR=>122
COC(=O)c1cnc(Nc2nc(C(N)Cc3ccc(Cl)cc3)cs2)nc1C(F)(F)F (centres undefined)	-1	1	0	27*	1	8	-5
COc1cccc(C(=O)NNC(=O)c2ccc3ccccc3c2O)c1	-20	-8	-1	25*	12	14	0
CCOC(=O)c1cccc(NC(=O)CN(c2ccc(OC)cc2)S(=O)(=O)c2c(C)noc2C)c1	11	4	0	-34	-8	/	/
O=c1c2cc(N3CCOCC3)ccc2[nH]c(=S)n1Cc1ccc(Cl)cc1	-62	-13	-4	6	6	/	/
CCOC(=O)[C@@]12CCCC3=C1N(CCC3)C(=O)[C@H]2CC(=O)N1CCN(C(=O)C2CC2)CC1	-2	-3	1	-2	/	/	/
N#Cc1ccccc1Cn1c(=O)n(CCCC(=O)NCc2ccc3c(c2)OCO3)c(=O)c2ccccc21	-15	-5	-1	21*	10	-2	-10
CCOc1ccccc1/C=N/n1c(COc2ccccc2)n[nH]c1=S	12	1	0	23*	5	19*	6.9*
Cc1cc(-c2nc3ncccc3o2)ccc1NC(=S)NC(=O)c1ccco1	i	-258	5	21*	-10	8	-22
CN1CCCCC(NC(=O)c2ccccc2)C1=O (centres undefined)	-1	1	0	2	/	/	/
